Experimental data: publication PMC4081100, “A DNA-binding-site landscape and regulatory network analysis for NAC transcription factors in Arabidopsis thaliana”

Experiments:
Test in all cases: universal protein binding microarray (PBM); transcription factors of Arabidopsis thaliana; high values mean tight binding
Conditions in all cases: protein: recombinant; tags: GST; chain copies: 2; dsDNA, one strand shown
GST-ANAC092(1-176) = biological target: T1, GST-ANAC092(1-176) (Arabidopsis thaliana, UniProt Q9FKA0 1-176)
T1 sequence: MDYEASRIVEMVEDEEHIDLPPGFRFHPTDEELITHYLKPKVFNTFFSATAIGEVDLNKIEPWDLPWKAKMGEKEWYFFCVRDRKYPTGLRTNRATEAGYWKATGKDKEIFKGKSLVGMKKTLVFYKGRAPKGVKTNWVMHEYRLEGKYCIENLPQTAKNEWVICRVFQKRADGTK
Outline: (§1)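 Each value is a normalised enrichment score (E-score) describing binding. The GST-tagged proteins, NAC-domain, full-length or DNA-binding-domain, were induced in cells (zinc-finger proteins with zinc acetate added) and purified on glutathione–Sepharose 4B. They were applied at 200 to 500 nM final, in duplicate, to double-stranded custom all-10-mer Agilent 4 × 180K arrays, and gapped and ungapped 8-mers were scored.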

GST-NTL6(1-168) = GST-NTL6(1-168) (Arabidopsis thaliana, UniProt Q9SCK6 1-168)
GST-NTL6(1-168), sequence (Q9SCK6 1-168): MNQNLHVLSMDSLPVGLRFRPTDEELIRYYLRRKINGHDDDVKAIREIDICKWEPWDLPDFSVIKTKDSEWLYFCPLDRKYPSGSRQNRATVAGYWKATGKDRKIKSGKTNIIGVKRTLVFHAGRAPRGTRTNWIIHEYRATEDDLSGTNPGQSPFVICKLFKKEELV
Outline: as §1

GST-ANAC019 NAC domain = biological target: T2, GST-ANAC019 NAC domain (Arabidopsis thaliana, UniProt Q9C932 14-162)
T2 sequence: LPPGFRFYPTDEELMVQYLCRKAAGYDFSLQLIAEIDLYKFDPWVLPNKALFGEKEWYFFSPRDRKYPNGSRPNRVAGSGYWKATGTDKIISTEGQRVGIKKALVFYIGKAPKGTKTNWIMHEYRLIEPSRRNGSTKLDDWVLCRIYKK
Outline: as §1

GST-ANAC055(1-171) = biological target: T3, GST-ANAC055(1-171) (Arabidopsis thaliana, UniProt Q9LDY8 1-171)
T3 sequence: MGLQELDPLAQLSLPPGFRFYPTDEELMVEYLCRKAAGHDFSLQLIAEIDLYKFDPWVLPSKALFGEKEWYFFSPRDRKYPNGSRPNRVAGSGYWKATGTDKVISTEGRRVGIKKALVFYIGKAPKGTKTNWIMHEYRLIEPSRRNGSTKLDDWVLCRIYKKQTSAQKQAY
Outline: as §1

GST-ATAF1 NAC domain = biological target: T4, GST-ATAF1 NAC domain (Arabidopsis thaliana, UniProt Q39013 7-158)
T4 sequence: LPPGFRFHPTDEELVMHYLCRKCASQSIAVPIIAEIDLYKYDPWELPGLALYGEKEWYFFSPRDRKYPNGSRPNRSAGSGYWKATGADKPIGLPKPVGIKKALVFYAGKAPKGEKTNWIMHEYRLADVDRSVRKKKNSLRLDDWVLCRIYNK
Outline: as §1

[1] = biological target: T5, GST-ANAC092(1-285) full length (Arabidopsis thaliana, UniProt Q9FKA0 1-285)
T5 sequence: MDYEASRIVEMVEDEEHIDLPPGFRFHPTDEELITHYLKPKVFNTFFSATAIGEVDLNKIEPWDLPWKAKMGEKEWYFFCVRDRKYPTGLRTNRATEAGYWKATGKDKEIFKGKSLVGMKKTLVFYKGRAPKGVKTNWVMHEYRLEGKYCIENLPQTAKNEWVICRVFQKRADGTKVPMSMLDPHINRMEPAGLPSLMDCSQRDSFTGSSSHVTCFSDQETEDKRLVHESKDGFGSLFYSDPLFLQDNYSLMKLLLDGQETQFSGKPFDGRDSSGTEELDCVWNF
Outline: as §1

GST-NST2(1-184) = biological target: T6, GST-NST2(1-184) (Arabidopsis thaliana, UniProt Q9M274 1-184)
T6 sequence: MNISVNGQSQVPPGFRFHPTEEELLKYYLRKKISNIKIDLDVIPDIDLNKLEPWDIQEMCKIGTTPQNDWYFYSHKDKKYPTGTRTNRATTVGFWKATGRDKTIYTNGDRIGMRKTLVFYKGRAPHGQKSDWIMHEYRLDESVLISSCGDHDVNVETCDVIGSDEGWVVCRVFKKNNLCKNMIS
Outline: as §1

GST-SND1(1-203) = biological target: T7, GST-SND1(1-203) (Arabidopsis thaliana, UniProt Q9LPI7 1-203)
T7 sequence: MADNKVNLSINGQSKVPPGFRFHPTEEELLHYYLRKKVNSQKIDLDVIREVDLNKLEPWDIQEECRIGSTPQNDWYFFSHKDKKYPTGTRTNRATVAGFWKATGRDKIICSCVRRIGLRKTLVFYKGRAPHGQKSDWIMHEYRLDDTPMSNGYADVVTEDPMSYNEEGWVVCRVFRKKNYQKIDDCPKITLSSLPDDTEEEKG
Outline: as §1

GST-VND3 NAC domain = biological target: T8, GST-VND3 NAC domain (Arabidopsis thaliana, UniProt Q9FH59 12-162)
T8 sequence: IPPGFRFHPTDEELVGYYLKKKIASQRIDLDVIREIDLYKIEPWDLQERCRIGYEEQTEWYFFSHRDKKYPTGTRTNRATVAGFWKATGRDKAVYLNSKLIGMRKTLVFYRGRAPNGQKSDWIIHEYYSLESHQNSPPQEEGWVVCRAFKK
Outline: as §1

GST-VND7 NAC domain = biological target: T9, GST-VND7 NAC domain (Arabidopsis thaliana, UniProt Q9C8W9 9-158)
T9 sequence: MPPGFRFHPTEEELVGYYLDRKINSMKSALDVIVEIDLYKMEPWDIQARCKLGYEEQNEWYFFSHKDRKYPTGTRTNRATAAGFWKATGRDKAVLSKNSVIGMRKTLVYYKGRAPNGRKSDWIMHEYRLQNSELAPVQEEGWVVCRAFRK
Outline: as §1

GST-NAP(1-166) = biological target: T10, GST-NAP(1-166) (Arabidopsis thaliana, UniProt O49255 1-166)
T10 sequence: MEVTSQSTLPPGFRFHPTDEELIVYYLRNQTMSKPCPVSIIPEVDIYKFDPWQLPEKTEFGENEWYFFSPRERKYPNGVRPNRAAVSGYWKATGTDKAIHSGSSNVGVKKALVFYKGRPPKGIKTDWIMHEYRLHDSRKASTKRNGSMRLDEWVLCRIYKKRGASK
Outline: as §1

GST-NTL8 NAC domain = biological target: T11, GST-NTL8 NAC domain (Arabidopsis thaliana, UniProt Q9XIN7 14-156)
T11 sequence: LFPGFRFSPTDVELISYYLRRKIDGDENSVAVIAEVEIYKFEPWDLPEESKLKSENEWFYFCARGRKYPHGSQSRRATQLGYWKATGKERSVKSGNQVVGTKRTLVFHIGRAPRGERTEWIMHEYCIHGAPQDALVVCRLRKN
Outline: as §1

| Sequence | binding signal (GST-ANAC092(1-176)) [E-score] | binding signal (GST-NTL6(1-168)) [E-score] | binding signal (GST-ANAC019 NAC domain) [E-score] | binding signal (GST-ANAC055(1-171)) [E-score] | binding signal (GST-ATAF1 NAC domain) [E-score] | binding signal [1] [E-score] | binding signal (GST-NST2(1-184)) [E-score] | binding signal (GST-SND1(1-203)) [E-score] | binding signal (GST-VND3 NAC domain) [E-score] | binding signal (GST-VND7 NAC domain) [E-score] | binding signal (GST-NAP(1-166)) [E-score] | binding signal (GST-NTL8 NAC domain) [E-score] |
| --- | --- | --- | --- | --- | --- | --- | --- | --- | --- | --- | --- | --- |
| AGTAAGTA | 0.145 | 0.415 | 0.133 | 0.199 | 0.14 | 0.184 | 0.218 | 0.137 | 0.275 | 0.083 | – | – |
| CACACGCA | 0.453 | 0.0743 | 0.389 | 0.321 | 0.248 | 0.47 | 0.229 | 0.327 | 0.375 | 0.353 | 0.375 | 0.141 |
| AAGCAATC | 0.384 | 0.324 | 0.21 | 0.0736 | 0.108 | 0.417 | 0.327 | 0.466 | 0.152 | 0.289 | – | 0.264 |
| AAGCAAAG | 0.302 | 0.342 | 0.176 | 0.125 | 0.0761 | 0.369 | 0.278 | 0.403 | 0.198 | 0.25 | 0.11 | 0.222 |
| GTTACGTA | 0.463 | 0.214 | 0.482 | 0.473 | 0.463 | 0.456 | 0.337 | 0.442 | 0.471 | 0.477 | 0.483 | 0.319 |
| AGAAGCAA | 0.381 | 0.361 | 0.0522 | 0.119 | 0.0783 | 0.42 | 0.284 | 0.382 | 0.109 | 0.234 | – | 0.218 |
| ACGCTACA | 0.27 | 0.051 | – | 0.0711 | 0.0647 | 0.404 | 0.249 | 0.402 | 0.101 | 0.0811 | 0.0555 | – |
| ACTTAACC | 0.197 | 0.402 | 0.17 | 0.115 | 0.132 | 0.186 | 0.164 | 0.221 | 0.203 | 0.209 | – | 0.243 |
| GTTAAGTA | 0.119 | 0.45 | 0.171 | 0.0947 | 0.218 | 0.123 | 0.148 | 0.202 | 0.245 | 0.0716 | – | 0.228 |
| GAAGGTAA | 0.174 | 0.329 | 0.158 | 0.111 | 0.22 | 0.25 | 0.255 | 0.227 | 0.148 | 0.141 | – | 0.463 |
| ATACGCTA | 0.451 | 0.0936 | – | 0.223 | 0.187 | 0.466 | 0.331 | 0.458 | 0.163 | 0.182 | 0.155 | – |
| GTGGAGTA | 0.275 | 0.0723 | – | 0.0843 | 0.217 | 0.332 | 0.242 | 0.402 | 0.0649 | 0.15 | 0.0918 | – |
| GTAGCGTA | 0.427 | 0.111 | – | 0.205 | 0.288 | 0.47 | 0.381 | 0.489 | 0.239 | 0.267 | 0.27 | – |
| TAAGGAAA | 0.212 | 0.478 | – | 0.109 | 0.157 | 0.252 | 0.152 | 0.334 | 0.16 | 0.0908 | 0.0748 | 0.424 |
| GAAGCAAC | 0.372 | 0.399 | – | 0.142 | 0.103 | 0.417 | 0.282 | 0.443 | 0.0788 | 0.228 | – | 0.416 |
